# Source: ChEMBL document CHEMBL3988442, “University of Dundee, Small-Polar-MMV Screening Library” (2021)
# For some of these results: Potency and affinity values are given separately.
# Tests used:
# Parameters in all cases: scale not given: direction of the effect not stated beside the values
# [1] = target: Protein translocase subunit SecA (Escherichia coli (strain K12)) (UniProt P10408); assay: Assay to Identify E. coli SecA ATPase Inhibitors; format: functional; conditions: 30 µM
# [2] = target: T1, Ubiquitin-activating enzyme e1, putative (Leishmania donovani (strain BPK282A1)) (UniProt E9BSI1); assay: Leishmania donovani Ubiquitin Activating Enzyme (LdE1); format: functional; conditions: 30 µM
# T1 sequence (whole entry): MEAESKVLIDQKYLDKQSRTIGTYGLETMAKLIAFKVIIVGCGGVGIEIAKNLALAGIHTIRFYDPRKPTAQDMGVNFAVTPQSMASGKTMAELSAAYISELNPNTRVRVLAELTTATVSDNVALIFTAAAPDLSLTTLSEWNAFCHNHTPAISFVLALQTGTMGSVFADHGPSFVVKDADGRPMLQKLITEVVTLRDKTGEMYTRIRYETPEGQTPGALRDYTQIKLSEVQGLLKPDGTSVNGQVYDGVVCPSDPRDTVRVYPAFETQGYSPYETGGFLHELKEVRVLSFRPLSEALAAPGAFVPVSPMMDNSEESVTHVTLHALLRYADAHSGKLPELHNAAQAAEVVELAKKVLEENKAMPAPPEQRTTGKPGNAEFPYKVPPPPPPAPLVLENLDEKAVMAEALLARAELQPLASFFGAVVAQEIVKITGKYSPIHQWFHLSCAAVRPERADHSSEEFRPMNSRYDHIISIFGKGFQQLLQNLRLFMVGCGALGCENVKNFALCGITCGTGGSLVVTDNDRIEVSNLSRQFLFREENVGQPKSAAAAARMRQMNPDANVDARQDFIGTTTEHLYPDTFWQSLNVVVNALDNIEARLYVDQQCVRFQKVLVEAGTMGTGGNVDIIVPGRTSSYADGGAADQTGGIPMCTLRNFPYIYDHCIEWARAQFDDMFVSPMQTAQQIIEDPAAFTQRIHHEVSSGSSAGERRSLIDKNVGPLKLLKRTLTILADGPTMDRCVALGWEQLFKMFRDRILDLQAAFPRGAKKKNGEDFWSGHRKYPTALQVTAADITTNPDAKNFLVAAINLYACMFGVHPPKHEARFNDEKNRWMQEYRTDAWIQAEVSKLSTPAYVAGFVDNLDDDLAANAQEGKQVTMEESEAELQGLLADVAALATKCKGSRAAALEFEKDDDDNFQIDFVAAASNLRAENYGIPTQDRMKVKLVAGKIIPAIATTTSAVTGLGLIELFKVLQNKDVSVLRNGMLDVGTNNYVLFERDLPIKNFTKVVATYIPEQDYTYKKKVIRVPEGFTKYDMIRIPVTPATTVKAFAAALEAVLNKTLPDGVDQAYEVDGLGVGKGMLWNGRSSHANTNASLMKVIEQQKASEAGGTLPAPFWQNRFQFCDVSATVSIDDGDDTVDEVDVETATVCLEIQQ
# [3] = target: AMP-activated protein kinase, AMPK (Homo sapiens) (UniProt P54646+O43741+P54619+Q9UGJ0+Q9Y478+Q13131+Q9UGI9); assay: AMP-dependent Kinase enzyme assay. An in vitro enzyme assay that detects ADP turnover that is directly proportional to AMPK activity. This uses naive AMPK that is activated during the assay with MK-8722; format: functional; conditions: 30 µM
# [4] = target: Sialic acid-binding Ig-like lectin 9 (Homo sapiens) (UniProt Q9Y336); assay: Hs-Siglec9 ALPHAscreen SOP 20170721; conditions: 10 µM
# Trypanosoma cruzi = assay: Trypanosoma cruzi phosphomannomutase and mannose-1-phosphate guanylyltransferase assay; format: functional; conditions: 10 µM
# [5] = target: T2, Arginase-2, mitochondrial (Homo sapiens) (UniProt P78540); assay: in vitro enzyme assay to detect the production of urea directly proportional to the activity of Arginase II; format: functional; conditions: 33.3 µM; note: in the data most compounds retested in dose-response had high values
# T2 sequence (whole entry): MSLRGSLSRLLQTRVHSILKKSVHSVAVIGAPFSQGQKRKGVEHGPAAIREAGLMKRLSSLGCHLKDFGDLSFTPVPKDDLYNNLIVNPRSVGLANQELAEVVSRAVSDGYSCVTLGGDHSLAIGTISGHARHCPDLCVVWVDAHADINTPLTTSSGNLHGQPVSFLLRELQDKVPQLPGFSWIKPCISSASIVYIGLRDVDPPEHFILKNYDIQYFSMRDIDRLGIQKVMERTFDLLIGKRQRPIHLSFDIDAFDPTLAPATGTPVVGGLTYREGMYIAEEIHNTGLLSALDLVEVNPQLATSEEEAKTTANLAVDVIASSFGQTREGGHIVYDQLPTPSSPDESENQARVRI
# [6] = target: T3, Proteasome subunit beta (Trypanosoma cruzi) (UniProt O96673); assay: Trypanosoma cruzi proteasome chymotrypsin-like activity (TcProtChymo) assay.; note: in the data most compounds retested in dose-response had high values; format: functional; conditions: 9.37 µM
# T3 sequence (whole entry): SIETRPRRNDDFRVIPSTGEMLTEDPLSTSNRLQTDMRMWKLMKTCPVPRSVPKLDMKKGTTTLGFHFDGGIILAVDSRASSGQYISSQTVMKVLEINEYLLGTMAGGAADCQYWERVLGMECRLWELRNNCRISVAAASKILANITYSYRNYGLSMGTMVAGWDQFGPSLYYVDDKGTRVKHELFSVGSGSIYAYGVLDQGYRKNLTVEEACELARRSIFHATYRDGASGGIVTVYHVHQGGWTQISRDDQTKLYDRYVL
# Homo sapiens = species on record: Homo sapiens; assay: To identify inhibition of the IFN signalling (Jak-Stat) pathway via expression of an eGFP reporter gene under the control of an IFN-stimulated response element (ISRE) containing MxA promoter.; format: functional; conditions: 30 µM
# [7] = target: T4, Tyrosyl-tRNA synthetase, putative (Trypanosoma cruzi (strain CL Brener)) (UniProt Q4DSP6); assay: Trypanosoma cruzi tyrosyl tRNA synthetase (TcYRS) _High Tyrosine SOP; format: functional; conditions: 30 µM; note: in the data most compounds retested in dose-response had high values
# T4 sequence (whole entry): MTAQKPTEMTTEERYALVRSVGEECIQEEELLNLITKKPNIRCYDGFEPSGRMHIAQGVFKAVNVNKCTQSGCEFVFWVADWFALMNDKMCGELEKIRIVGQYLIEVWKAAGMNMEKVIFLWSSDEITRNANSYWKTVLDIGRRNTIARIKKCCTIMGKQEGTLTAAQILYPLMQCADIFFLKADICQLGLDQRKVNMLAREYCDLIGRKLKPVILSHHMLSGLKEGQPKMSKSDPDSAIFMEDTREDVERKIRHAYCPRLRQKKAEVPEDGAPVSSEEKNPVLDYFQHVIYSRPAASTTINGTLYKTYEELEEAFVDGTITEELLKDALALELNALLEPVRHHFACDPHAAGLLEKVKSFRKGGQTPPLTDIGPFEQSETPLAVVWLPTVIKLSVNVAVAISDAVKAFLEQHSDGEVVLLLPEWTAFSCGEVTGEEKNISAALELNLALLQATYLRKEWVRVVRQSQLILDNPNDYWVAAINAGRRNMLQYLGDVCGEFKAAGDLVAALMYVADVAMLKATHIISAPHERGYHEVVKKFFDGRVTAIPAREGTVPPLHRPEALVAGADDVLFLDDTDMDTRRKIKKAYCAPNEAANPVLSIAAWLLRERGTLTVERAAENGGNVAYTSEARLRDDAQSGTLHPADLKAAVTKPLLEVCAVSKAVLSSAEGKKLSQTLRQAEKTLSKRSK
# [8] = target: T4, Tyrosyl-tRNA synthetase, putative (Trypanosoma cruzi (strain CL Brener)); assay: Trypanosoma cruzi tyrosyl tRNA synthetase (TcYRS) SOP; format: functional; conditions: 30 µM
# [9] = target: Chromo domain-containing protein 1 (Saccharomyces cerevisiae (strain ATCC 204508 / S288c) (Baker's yeast)) (UniProt P32657); assay: ScCHD-1 Enzyme Inhibition Assay; format: functional; conditions: 30 µM; note: in the data most compounds retested in dose-response had high values
# Chromo domain-containing protein 1 (Saccharomyces cerevisiae (strain ATCC 204508 / S288c) (Baker's yeast)), sequence (P32657 whole entry, the tested form may be a part): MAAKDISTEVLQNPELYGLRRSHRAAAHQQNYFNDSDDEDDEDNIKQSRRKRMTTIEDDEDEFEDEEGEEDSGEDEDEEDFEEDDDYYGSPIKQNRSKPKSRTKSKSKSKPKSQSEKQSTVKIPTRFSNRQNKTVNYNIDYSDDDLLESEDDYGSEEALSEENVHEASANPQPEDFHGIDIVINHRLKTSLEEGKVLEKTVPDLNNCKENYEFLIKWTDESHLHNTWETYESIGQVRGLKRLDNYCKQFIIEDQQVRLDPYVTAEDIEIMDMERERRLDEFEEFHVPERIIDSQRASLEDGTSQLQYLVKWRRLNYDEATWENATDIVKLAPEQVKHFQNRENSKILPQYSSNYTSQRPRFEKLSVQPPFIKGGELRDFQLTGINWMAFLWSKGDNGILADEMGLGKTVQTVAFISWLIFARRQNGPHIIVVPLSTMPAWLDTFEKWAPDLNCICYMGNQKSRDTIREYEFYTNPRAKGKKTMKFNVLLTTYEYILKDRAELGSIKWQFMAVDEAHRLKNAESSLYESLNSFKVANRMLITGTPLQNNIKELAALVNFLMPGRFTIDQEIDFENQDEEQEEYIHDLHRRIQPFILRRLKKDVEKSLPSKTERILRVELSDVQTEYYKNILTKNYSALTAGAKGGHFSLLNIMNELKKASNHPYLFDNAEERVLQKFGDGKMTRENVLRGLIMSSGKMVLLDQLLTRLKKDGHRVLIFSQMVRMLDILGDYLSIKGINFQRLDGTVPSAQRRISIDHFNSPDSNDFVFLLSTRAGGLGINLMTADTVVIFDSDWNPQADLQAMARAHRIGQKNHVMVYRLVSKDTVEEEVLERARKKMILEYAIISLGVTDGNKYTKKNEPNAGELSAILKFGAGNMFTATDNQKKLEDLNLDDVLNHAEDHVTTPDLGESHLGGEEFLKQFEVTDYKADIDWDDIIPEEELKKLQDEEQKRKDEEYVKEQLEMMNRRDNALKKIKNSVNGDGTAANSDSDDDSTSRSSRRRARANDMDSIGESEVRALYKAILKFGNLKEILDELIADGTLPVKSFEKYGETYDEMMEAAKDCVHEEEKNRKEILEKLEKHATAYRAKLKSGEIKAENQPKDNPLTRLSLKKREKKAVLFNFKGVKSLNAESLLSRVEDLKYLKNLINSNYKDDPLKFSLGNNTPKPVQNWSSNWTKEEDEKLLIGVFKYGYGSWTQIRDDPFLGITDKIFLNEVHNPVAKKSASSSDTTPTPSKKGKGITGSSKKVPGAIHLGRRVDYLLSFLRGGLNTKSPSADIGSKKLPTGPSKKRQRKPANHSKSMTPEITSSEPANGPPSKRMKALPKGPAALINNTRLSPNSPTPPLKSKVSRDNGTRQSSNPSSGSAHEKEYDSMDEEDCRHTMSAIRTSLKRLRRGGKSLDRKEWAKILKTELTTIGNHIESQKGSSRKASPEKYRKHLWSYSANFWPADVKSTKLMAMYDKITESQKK
# Protein translocase subunit SecA (Escherichia coli (strain K12)), sequence (P10408 whole entry): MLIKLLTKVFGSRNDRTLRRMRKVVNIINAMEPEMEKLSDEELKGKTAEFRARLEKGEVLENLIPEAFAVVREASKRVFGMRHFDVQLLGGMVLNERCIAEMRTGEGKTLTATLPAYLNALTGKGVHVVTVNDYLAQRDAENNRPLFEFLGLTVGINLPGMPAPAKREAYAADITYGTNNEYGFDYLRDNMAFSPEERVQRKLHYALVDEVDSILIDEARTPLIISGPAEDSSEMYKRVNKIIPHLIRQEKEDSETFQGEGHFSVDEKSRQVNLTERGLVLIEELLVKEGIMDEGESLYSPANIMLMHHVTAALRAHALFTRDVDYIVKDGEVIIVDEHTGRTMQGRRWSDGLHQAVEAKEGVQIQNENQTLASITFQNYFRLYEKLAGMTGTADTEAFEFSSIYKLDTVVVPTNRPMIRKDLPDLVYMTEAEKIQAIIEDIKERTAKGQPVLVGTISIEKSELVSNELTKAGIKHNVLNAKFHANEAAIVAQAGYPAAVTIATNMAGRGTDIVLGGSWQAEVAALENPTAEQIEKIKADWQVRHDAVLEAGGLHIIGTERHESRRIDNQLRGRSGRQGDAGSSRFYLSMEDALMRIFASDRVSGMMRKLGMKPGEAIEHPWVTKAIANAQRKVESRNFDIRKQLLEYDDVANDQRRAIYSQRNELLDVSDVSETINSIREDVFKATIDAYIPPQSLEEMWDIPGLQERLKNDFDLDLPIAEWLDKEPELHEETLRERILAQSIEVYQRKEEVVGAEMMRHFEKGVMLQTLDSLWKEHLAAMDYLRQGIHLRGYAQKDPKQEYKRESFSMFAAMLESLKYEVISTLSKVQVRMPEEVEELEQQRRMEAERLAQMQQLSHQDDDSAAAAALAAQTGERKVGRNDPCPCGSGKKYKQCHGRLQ
# Sialic acid-binding Ig-like lectin 9 (Homo sapiens), sequence (Q9Y336 whole entry): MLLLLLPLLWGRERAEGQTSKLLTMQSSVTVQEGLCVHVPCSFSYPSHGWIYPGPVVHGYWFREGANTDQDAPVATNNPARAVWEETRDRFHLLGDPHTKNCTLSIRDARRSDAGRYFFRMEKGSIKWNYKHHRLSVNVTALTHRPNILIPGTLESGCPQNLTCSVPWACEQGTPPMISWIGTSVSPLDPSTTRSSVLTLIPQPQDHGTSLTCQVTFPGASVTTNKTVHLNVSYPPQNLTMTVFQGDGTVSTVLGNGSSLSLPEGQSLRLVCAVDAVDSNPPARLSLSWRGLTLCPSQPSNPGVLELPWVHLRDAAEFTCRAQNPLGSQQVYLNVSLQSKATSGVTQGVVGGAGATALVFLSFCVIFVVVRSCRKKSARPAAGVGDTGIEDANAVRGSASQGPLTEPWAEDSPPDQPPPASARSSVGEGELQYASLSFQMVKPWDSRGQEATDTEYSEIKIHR
SMILES,Percent Effect [1] [%],Percent Effect [2] [%],Percent Effect [3] [%],Percent Effect [4] [%],Percent Effect (Trypanosoma cruzi) [%],Percent Effect [5] [%],Percent Effect [6] [%],Percent Effect (Homo sapiens) [%],Percent Effect [7] [%],Percent Effect [8] [%],Percent Effect [9] [%]
CC(C)c1nc2n(n1)CC(NCc1nc(-c3cccnc3)no1)CC2 (stereo not given),-3.79,2.6,-1.93,-12.6,5.78,-2.74,11.1,-3.81,3.81,11.8,-23.3
CC(C)N1CCOCC2(CN(Cc3ccco3)CCO2)C1 (stereo not given),-0.00842,-5.48,2.81,4.65,-2.58,2.4,13.8,3.21,2.08,8.64,0.188
CN(Cc1ccsc1)C(=O)CS(=O)(=O)Cc1ccc(Cl)c(Cl)c1,-1.27,-5.2,10.5,-5.21,7.15,0.21,15.6,7.44,-13.3,0,-13.1
c1cnnc(NCC2CN(Cc3cccc4c3OCCO4)CCO2)c1 (stereo not given),-3.5,5.2,2.26,4.61,9.55,-2.13,1.18,18.6,10.7,24.4,-7.39
O=C(NCC1CCCO1)c1c(-n2cnnn2)sc2c1CCC2 (stereo not given),-5.27,5.26,6.31,-1.47,-2.82,3.55,17.6,-12.3,3.19,7.79,-4.34
CN(C)Cc1ccnc(C2CCCN2Cc2cc[nH]n2)n1 (stereo not given),-6.5,-6.76,10.3,-1.81,-1.78,-1.16,6.08,-0.845,3.23,3.9,1.51
COc1cc(CNCCc2nc(C)cs2)cc2c1OCCO2,-2.37,5.26,1.5,15.7,-1.13,-3.06,12.5,10.1,4.41,12.2,-7.14
O=C(c1cccnc1)N1CC[C@H](OCC2CC2)[C@@H]1Cc1cccnc1,-0.924,13.3,5.44,-0.245,-4.44,-43.2,2.73,-15.6,1.04,-10,-6.48
Oc1nc(N2CCOCC2)nc2c1CCN(Cc1cccnc1)CC2,-4.93,6.76,7.05,1.25,-1.98,-3.48,5.15,3.87,4.3,11.7,-8.38
O=C(CN(Cc1ccccc1)CC1CCOCC1)NC(=O)NC1CC1,-9.18,0,0.0982,-1.54,-4.96,-4.39,3,-3.5,1.04,-3.7,1.29
Cc1ccc(-c2nc(CN3CCc4nn(C)c(=O)cc4C3)no2)cc1,-1.55,-24.3,7.36,-4.73,5.75,2.81,-12.8,2.86,-0.493,-1.24,-4.17
Cc1oncc1C(=O)N1CCC2(CC1)CC(c1ccccc1)C(=O)N2C (stereo not given),-3.51,-16,-4.85,1.07,3.28,-47.1,7.69,-5.26,-37.5,-62.5,-5.13
CC(C)[C@H](NC(=O)NC1CCS(=O)(=O)C1)C(=O)Nc1cccnc1 (stereo not given in full),1.55,9.33,-0.824,-4.96,-3.34,-8.28,13.1,17.4,3.17,12.8,-7.36
c1cc(CN2CCN(Cc3cscn3)CC2)cs1,-1.31,10.4,3.68,-2.63,-2.25,4,2.67,29.1,2.86,2.35,-6.18
CCOC(=O)CCC(=O)NC(C)c1ccc(NC(=O)CC)cc1 (stereo not given),-1.67,7.89,2.06,-5.73,-1.66,1.18,9.88,6.92,6.38,13,-3.37
Cc1nc(CC(=O)N2CCC[C@H]2c2nc(C(C)C)no2)cs1,-6.79,-1.39,0.72,-1.32,1.26,3.09,7.19,-13.6,3.16,5.13,-0.504
COCCN1CCCC(c2nc3c([nH]2)CC(C)(C)CNC3=O)C1 (stereo not given),0.299,5.41,-1.1,13.4,2.32,25.2,12.4,10.5,5.82,9.76,0.619
COc1ccc2c(c1)CCN(CCC(=O)NC1CCCCC1)CC2,-1.36,2.7,-5.04,1.78,5.41,-1.43,15.3,14.6,6.88,12.2,-1.4
O=C(c1ccc(C2CCCO2)s1)N1CCS(=O)(=O)CC1 (stereo not given),-1.4,18.9,-2.69,22.7,9.07,1.91,17.1,6.53,4.76,17.1,-2.6
CN(C)c1cc2c(nn1)CCN(C(=O)C1Cc3ccccc3S1)C2 (stereo not given),-3.54,10.1,-4.45,16,5.76,1.14,8.27,-10.7,7.39,11.4,9.74
